Over roughly 39,000 sequences, “fluorescence intensity (a.u.)” has its median near 4,300; the highest 2% begin near 39,000. The sample holds the highest values, similar sequences and a random draw of the others, so the mix is not that of the screen.

The target in this assay is T1, OsSMF1 (Oryza sativa, UniProt Q6ZLB0 1-436).
T1 sequence: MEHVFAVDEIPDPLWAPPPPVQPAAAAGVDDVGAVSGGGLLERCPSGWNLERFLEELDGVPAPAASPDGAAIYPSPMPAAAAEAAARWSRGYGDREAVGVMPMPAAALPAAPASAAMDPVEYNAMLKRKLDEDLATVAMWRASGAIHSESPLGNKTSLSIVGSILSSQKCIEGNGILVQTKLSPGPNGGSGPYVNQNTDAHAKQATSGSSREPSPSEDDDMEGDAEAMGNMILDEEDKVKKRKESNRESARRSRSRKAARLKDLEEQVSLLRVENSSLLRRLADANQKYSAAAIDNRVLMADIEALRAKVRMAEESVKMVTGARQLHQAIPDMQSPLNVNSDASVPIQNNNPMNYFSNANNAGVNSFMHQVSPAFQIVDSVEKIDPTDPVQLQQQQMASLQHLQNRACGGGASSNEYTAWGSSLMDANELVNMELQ
The assay is described as follows: protein-binding microarray (RPBM); PBS, 2% BSA, 51.3 ng/ul salmon testes DNA, 50 uM zinc acetate, 200 nM TF, 25 C, 1 h; high values mean tight binding. The note with it: protein: recombinant; tags: N-terminal polyhistidine and DsRed monomer fusion (pET32a); chain copies: 2; label: CyDye5-dUTP incorporated in the synthesized complementary strand; 3' TTTTT single-stranded linker to array surface; dsDNA, one strand shown. Summed up:
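The binding signal is fluorescence intensity per feature, in arbitrary units, read on an Axon 4000B scanner. Polyhistidine- and DsRed-tagged transcription factors (N-terminal fusions) from E. coli BL21-CodonPlus were purified on Ni–NTA and applied at 200 nM for 1 h at 25 °C to a double-stranded, BSA-blocked custom Agilent array in buffer with 50 µM zinc acetate.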
On to “AGCGTCGCGCCGCGCCACGCCACGCCACGCCACCCCACCACGGAGTCACCTAGTGCAG”, for which the binding signal was 5830 fluorescence intensity (a.u.).
On to “TGAGCCACGCACTGAACACGACCGTTCGATCCCCTCAAGGCGGAGTCACCTAGTGCAG”, for which the binding signal is 3810 fluorescence intensity (a.u.).
Take “CGTATATGTATATATACATACTTTATACACATATATATACCGGAGTCACCTAGTGCAG”: the binding signal was 3360 fluorescence intensity (a.u.).
As to “ATACCTGATCCTACTTGTCATACACATATTTATCTTATAGCGGAGTCACCTAGTGCAG”, the binding signal was 3620 fluorescence intensity (a.u.).
With “TTTGGTGCGAGCGAAATACCAGGATCTTTATACACATAGCCGGAGTCACCTAGTGCAG”, the binding signal was 58000 fluorescence intensity (a.u.).
For “GCCGATCCCCGAGGAGGGCGGCGACGTGGAAGGGGAGGGCCGGAGTCACCTAGTGCAG”, the binding signal was 4090 fluorescence intensity (a.u.).
Regarding “CATCAAACAACCAGTTTCTTAGGATGTCTTTTAACCGTGACGGAGTCACCTAGTGCAG”, the binding signal is 23200 fluorescence intensity (a.u.).
In the case of “TGTTCCACTGTTGTGTGTGTGGCATTCTTGTACTGCATTTCGGAGTCACCTAGTGCAG”, the binding signal was 3360 fluorescence intensity (a.u.).
Consider “ACAGTAGCACCGGAAAGCTGCATGTGAAGTCTAGTCAACGCGGAGTCACCTAGTGCAG”, for which the binding signal is 4250 fluorescence intensity (a.u.).
The figure for “GTTTTGTGATTTGGTACATGTGGTAGCATTCACCAAATGTCGGAGTCACCTAGTGCAG” is 39600 fluorescence intensity (a.u.).
Regarding “GACGACTGCTGGTACACGGACATGAGGCTGCAGCCGACGACGGAGTCACCTAGTGCAG”, the binding signal was 3480 fluorescence intensity (a.u.).
Take “GATCGACGGCGACGCCCCTGGAAGGAGCGGAATAGACCACCGGAGTCACCTAGTGCAG”: the binding signal was 46700 fluorescence intensity (a.u.).
On to “TGTATAATACATGCCCACGCATTCGCGCGGGCTACCCTCCCGGAGTCACCTAGTGCAG”, for which the binding signal is 3530 fluorescence intensity (a.u.).
Then “GATTTCTTTCTGCCGTCATCTTCGAATATCCATGACTCGCCGGAGTCACCTAGTGCAG”, with 3840 fluorescence intensity (a.u.); and “TTAATTAATTAACGTATGTACTCAGGAATTATATATAATACGGAGTCACCTAGTGCAG”, with 35600 fluorescence intensity (a.u.).
Then “CTGGATCGAATTGCCACGTAAGCGCCACGTCAGTGCCACACGGAGTCACCTAGTGCAG”, with 20700 fluorescence intensity (a.u.); and “ATTCTAATGACACCTAAGTGCCACGTCAACGCCACGTGGACGGAGTCACCTAGTGCAG”, with 45100 fluorescence intensity (a.u.); and “TCACCACCTCACTCCACTAACCAGAGAGAGAACGCAGCTACGGAGTCACCTAGTGCAG”, with 21000 fluorescence intensity (a.u.).
Consider “ATCATGTACATCTCATAGTCAACAATATTCATCACAATCTCGGAGTCACCTAGTGCAG”, for which the binding signal was 3640 fluorescence intensity (a.u.).
Turning to “GCTGCCAGCGCCGCCGCCACCTGTGTCGGCACGCGAGCGCCGGAGTCACCTAGTGCAG”, the binding signal was 3350 fluorescence intensity (a.u.).
Turning to “ATGCTAGAAAGTCTTATAACCTGAAACGGAGGTAGTAGGACGGAGTCACCTAGTGCAG”, the binding signal is 65000 fluorescence intensity (a.u.).
With “AGTTCAAGAAAACTTTATATTCAAACAAGAAAATTGGGGCCGGAGTCACCTAGTGCAG”, the binding signal was 40900 fluorescence intensity (a.u.).
For the sequence “GACGTGGTAAGTTAACTTGGTTAAAATGTGCTGACGTGGTCGGAGTCACCTAGTGCAG”, the binding signal was 24700 fluorescence intensity (a.u.).
As for “GTGGTGTTACGCTACTCGTGCAGTAGTGCCTCATCATGGGCGGAGTCACCTAGTGCAG”, the binding signal was 3500 fluorescence intensity (a.u.).
With “CATAGTGCAGGGGAGAAGCCAGGGAAGAGGGAGGTGACGTCGGAGTCACCTAGTGCAG”, the binding signal was 3290 fluorescence intensity (a.u.).
As to “TTTCACGAAACCCAGTGATCCTGTCAGGTATCCTATGTACCGGAGTCACCTAGTGCAG”, the binding signal was 3760 fluorescence intensity (a.u.).
For “ACCTGTGGACTTGCACGGTAACGTAGCACAATCTTCAAAGCGGAGTCACCTAGTGCAG”, the binding signal was 3810 fluorescence intensity (a.u.).
“TTTGCATTGACTTGATATAGTATGTCACCATCACACTATCCGGAGTCACCTAGTGCAG”: the binding signal is 5460 fluorescence intensity (a.u.).
Then “TCGAAAACTTTTCAGCCACGTGATGTTGGCAATCGCTGTTCGGAGTCACCTAGTGCAG”, with 7190 fluorescence intensity (a.u.); and “TTTCTTTGGTTCAGCTGAACCATTATTTGTTGTTTTACTTCGGAGTCACCTAGTGCAG”, with 40700 fluorescence intensity (a.u.); and “GATCGTACATGTTCACATAAACACCCACGACACTACCCTACGGAGTCACCTAGTGCAG”, with 18400 fluorescence intensity (a.u.).
As to “CCATCGAATCCGGTTCGCGCGCAAGCAAAATCAGCAGCGTCGGAGTCACCTAGTGCAG”, the binding signal is 3830 fluorescence intensity (a.u.).
“TTGCCGTATCGGCTCGCCTGAAAGCGTGTCATTAGCATGACGGAGTCACCTAGTGCAG”: the binding signal was 3950 fluorescence intensity (a.u.).
As to “CCGGATCGAATTGCCACGTAAGCGTCACGTCACTGCCACACGGAGTCACCTAGTGCAG”, the binding signal was 17100 fluorescence intensity (a.u.).
Take “CTTTTGGCAAAATCCGTGATGCAGCATCGATCCCTGTCAACGGAGTCACCTAGTGCAG”: the binding signal was 39800 fluorescence intensity (a.u.).
Then “AGCTTCGCACTGGGCACGTGTGCCTGTGTGTGGGAGTCAGCGGAGTCACCTAGTGCAG”, with 4070 fluorescence intensity (a.u.).
With “CTCCTCCATTGCCAGTTGCTACTCATCCTCATCCTCTCCACGGAGTCACCTAGTGCAG”, the binding signal was 22600 fluorescence intensity (a.u.).
Turning to “CCAACCAACATCCCACATCGAACCATGCATTATTTATGAACGGAGTCACCTAGTGCAG”, the binding signal is 17300 fluorescence intensity (a.u.).
For the sequence “GCTGCTCTCTTTCCTCTCTTCTCTCTCTGTTTTCTCTCCTCGGAGTCACCTAGTGCAG”, the binding signal was 18500 fluorescence intensity (a.u.).
Then “AGAAGAAGAGGAAGCTGTGGGTCAGGTGGGTTTCCGCCCACGGAGTCACCTAGTGCAG”, with 41300 fluorescence intensity (a.u.); and “ATGGACTGTTTTGTCAACTAAGTAATGCATGACACGTGGACGGAGTCACCTAGTGCAG”, with 14500 fluorescence intensity (a.u.).
As for “CGTGTTCGATTCCGCTGCTATCCACGTCGCTACGCGCCACCGGAGTCACCTAGTGCAG”, the binding signal is 7020 fluorescence intensity (a.u.).

Source of the values: paper PMC7819943, “Rice protein-binding microarrays: a tool to detect cis-acting elements near promoter regions in rice”.
